Molecules are shown by their SMILES. The campaign covered roughly 16,000 compounds. About 4,000 (25%) were called active. Not shown: some 26% with an inconclusive outcome. Only a sample is shown. Values without a mark were called inactive. Calls come from the whole dose curve; as a rule, active = well fitted curve in the direction sought with a large enough effect; inconclusive = small, poorly fitted or top-dose-only effect, or effect the other way; inactive = no such curve, though single readings can be large or run the other way.
% is set by controls: 0 for no effect and ±100 for the full control effect.

The assay deals with Cytochrome P450 2C9 (Homo sapiens) (UniProt P11712). In words: Cytochrome panel assay with activity outcomes. The note with it: recombinant CYP, pro-luciferin dealkylation, luminescence, p450-cyp2c9; series mostly up to 57.1 µM; activity, negative = inhibition: at the top concentration.
Sequence of Cytochrome P450 2C9 (Homo sapiens) (P11712 whole entry, looked up): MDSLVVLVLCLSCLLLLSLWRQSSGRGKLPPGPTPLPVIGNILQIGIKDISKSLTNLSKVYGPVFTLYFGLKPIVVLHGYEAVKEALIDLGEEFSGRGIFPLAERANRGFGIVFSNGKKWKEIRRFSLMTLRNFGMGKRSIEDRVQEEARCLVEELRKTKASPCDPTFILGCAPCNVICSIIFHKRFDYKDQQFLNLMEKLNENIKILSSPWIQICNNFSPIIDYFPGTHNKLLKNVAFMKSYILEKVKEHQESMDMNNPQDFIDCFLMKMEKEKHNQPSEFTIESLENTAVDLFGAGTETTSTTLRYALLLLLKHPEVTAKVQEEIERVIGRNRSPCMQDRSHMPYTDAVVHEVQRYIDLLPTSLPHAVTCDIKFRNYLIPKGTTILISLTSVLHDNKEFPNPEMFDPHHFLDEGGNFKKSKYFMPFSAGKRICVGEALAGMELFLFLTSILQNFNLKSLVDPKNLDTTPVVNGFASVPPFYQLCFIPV
For the compound `COc1cccc(Nc2ncc3nc(C)c(=O)n(C4CC4)c3n2)c1`, the “activity, negative = inhibition” value was -17.1%. The same measure, in the same setting: next, `NC(Cc1ccccc1)=NCC(=O)O`: -1.5% [at 11.4 µM]; `N[C@H](C(=O)O)c1ccc(C(=O)O)cc1`: -2.88%. The AC50 is the midpoint of the concentration-response curve, whichever way the signal moves. As to `COc1ccc(-c2nc3cnc(Oc4cccc(Cl)c4)nc3n(C[C@H]3CCCO3)c2=O)cc1`, the AC50 was 5.01 µM (active).

Turning to `COc1n[nH]c2nncnc12`, the “activity, negative = inhibition” value was 1.34%. The same measure, in the same setting: under `COc1cccc(-c2cncnc2NC2CCNCC2)c1` stands 28.5% [at 2.29 µM].

As to `COc1c(O[C@H]2O[C@@H](CO)[C@@H](O)[C@@H](O)[C@@H]2O)cc2c(c1OC)-c1ccc(SC)c(=O)cc1[C@H](NC(C)=O)CC2`, the activity, negative = inhibition was -8.94% [at 25.6 µM]. As to `O=C(Nc1ccccc1)N1CCC2(CCNCC2)CC1`, the “activity, negative = inhibition” value was 0.996%. The same measure, in the same setting: next, `C/C(=N\Nc1nnc(C)c(=O)[nH]1)C(=O)O`: 23.7%. For the compound `Cn1nc(C(F)(F)F)c(C(=O)Nc2ccc(F)cc2F)c1Sc1cccc(C(F)(F)F)c1`, the AC50 was 1.58 µM (active). Take `CCOC(=O)N1CCN(C(=O)c2ccc3nc(N4CCC(C)CC4)sc3c2)CC1`: the AC50 was 2.51 µM (active). For the compound `O=c1c(-c2ccc(Cl)cc2)nc2cnc(N3CCOCC3)nc2n1C1CC1`, the “activity, negative = inhibition” value is -5.18%. Regarding `NS(=O)(=O)c1ccc(N=Nc2cc3ccccc3c(C(=O)O)c2O)cc1`, the activity, negative = inhibition was -1.93% [at 11.4 µM]. On the same count and under the same terms, next, `CC(=O)N[C@@H]1CONC1=O`: -5.39% [at 11.4 µM]. Turning to `CC(=O)OCCCN1c2ccccc2Nc2nnc(-c3ccccc3)cc21`, the AC50 is 1.78 µM (active). `COc1ccc2[nH]cc(CCNc3ncncc3-c3ccc(C(=O)N(C)C)cc3)c2c1`: the AC50 was 0.398 µM (active). On the same count and under the same terms, under `O=C(Oc1ccc(OC(=O)c2ccco2)c(S(=O)(=O)c2ccc(Br)cc2)c1)c1ccco1` stands 0.708 µM (active).

Regarding `CCC(CC)C(=O)Nc1c2c(nn1-c1ccc(OC)cc1)CS(=O)(=O)C2`, the AC50 is 7.94 µM (active). The same measure, in the same setting: next, `c1ccc2cc(NCNc3ccc4ccccc4c3)ccc2c1`: 3.98 µM (active). As for `CCOC(=O)N1CCN(C(=O)c2cnc3n(c2=O)CCS3)CC1`, the “activity, negative = inhibition” value was -2.54%. For the compound `NS(=O)(=O)c1ccc(N=C2C(=O)Nc3ccccc32)cc1`, the activity, negative = inhibition is 0.554% [at 11.4 µM].

With `CC(=O)NCCNc1ccnc(-c2ccccc2C(F)(F)F)n1`, the activity, negative = inhibition is 9.95% [at 2.29 µM]. Same read-out and setting: under `CC1=C[N+](=O)c2ccccc2[N+]1=O` stands -5.42% [at 11.4 µM]. `COc1ccc(CNCCC(c2ccc(OC(C)C)cc2)C(C)C)cc1OC` (configuration not stated): the “activity, negative = inhibition” value is -47.4%. The same measure, in the same setting: next, `O=C(/C=C/c1ccc(Cl)cc1)NCCN1CCOCC1`: -18.9%; `CC1(C)OC(=O)NC1=O`: 1.46% [at 25.6 µM]. For the compound `O=C(c1ccccc1)c1nn(-c2ccccc2)c(=O)cc1C(F)(F)F`, the concentration at half-maximal activity (AC50) was 10 µM (active).

In the case of `O=C(c1ccc2nc3ccc(Cl)cc3c(=O)n2c1)N1CCOCC1`, the “activity, negative = inhibition” value was -4.27%.

Regarding `CC(C)NC(=O)N1CC2(CCN(C(=O)c3ccncc3)CC2)C1`, the “activity, negative = inhibition” value was -25.4%.

With `O=C(Cc1cccs1)N1CCC(c2nc3c(nnn3Cc3ccccc3Cl)c(=O)[nH]2)CC1`, the AC50 was 0.224 µM (active). Take `COc1ccccc1CNc1cc(-c2cccnc2)ncn1`: the activity, negative = inhibition was -0.576% [at 2.29 µM]. Still for that read-out and setting: next, `OC[C@H](S)CS`: -14.4% [at 11.4 µM]; `C#CCCCO/N=C1/C[C@@H](O)[C@@H](O)[C@@H]2[C@@H]3C(=O)N(Cc4ccccc4)C(=O)[C@H]3CC[C@@H]12`: -2.53% [at 11.4 µM]. In the case of `O=C1C=C(c2cccs2)CC(c2cccs2)C1n1cnc([N+](=O)[O-])c1` (configuration not stated), the AC50 is 14.1 µM (active).

Consider `O=S(=O)(N/N=C\c1cn(-c2ccccc2)nc1-c1ccccc1)c1ccccc1`, for which the AC50 was 4.47 µM (active). For the compound `O=c1oc2cc(N=Cc3ccc4c(c3)OCO4)ccc2c2ccccc12`, the activity, negative = inhibition is -21.1% [at 11.4 µM]. Still for that read-out and setting: under `CCOC(=O)N/N=C1/C[C@@H](O)[C@@H](O)[C@@H]2[C@@H]3C(=O)N(C(C)(C)C)C(=O)[C@H]3CC[C@H]12` stands -0.388% [at 11.4 µM].

`NS(=O)(=O)c1ccc(NCc2ccccc2OCc2ccccc2F)cc1`: the AC50 was 3.98 µM (active). `COc1ccc(-c2csc(NC(=O)CCn3cnc4ccccc4c3=O)n2)cc1OC`: the AC50 was 1 µM (active).

Take `Cc1cc(Cl)nc2ccc(Cc3ccc4nc(Cl)cc(C)c4c3)cc12`: the activity, negative = inhibition was 0.565% [at 11.4 µM]. With `CC(C)=CCC/C(C)=C/CO/N=C1/C[C@@H](O)[C@@H](O)[C@@H]2[C@@H]3C(=O)N(C4CCCCC4)C(=O)[C@H]3CC[C@H]12`, the activity, negative = inhibition is -5.92% [at 11.4 µM]. Regarding `COc1ccccc1-c1ccc2ncnc(NCc3cnc(C)cn3)c2c1`, the activity, negative = inhibition is -18.5% [at 2.29 µM]. Turning to `CC(=O)Nc1nnc(CCN2CCCCC2)s1`, the “activity, negative = inhibition” value is 0.582%.

As for `CCn1c(SCC(=O)Nc2sc3c(c2C#N)CCC(C(C)(C)C)C3)nnc1-c1ccco1` (configuration not stated), the half-maximal activity concentration (AC50) is 8.91 µM (active).

On to `Cc1ccc(-n2c(-c3cc(C)n(C)n3)n[nH]c2=S)cc1`, for which the “activity, negative = inhibition” value is 5.76%.

For `N#CC1=C(N)OC2=C(CC/C2=C\c2ccccc2)C1c1ccccc1` (configuration not stated), the AC50 is 0.355 µM (active).

As for `CN(CCC(=O)O)S(=O)(=O)c1ccccc1`, the activity, negative = inhibition is 22.4% [at 11.4 µM]. Still for that read-out and setting: under `CC(C)(C)c1ccc(NS(=O)(=O)c2ccc(N)cc2)cc1` stands -10.7% [at 11.4 µM]; under `CC1(C)[C@@H]2CC[C@]1(C)[C@@H](OC(=O)/C=C\c1ccccc1)C2`, -14.1% [at 11.4 µM]. On the same count and under the same terms, under `NC(=O)C1(N2CCCCC2)CCN(C(=S)Nc2ccc(Cl)cc2)CC1` stands -18%; under `NC(=O)C1(N2CCCCC2)CCN(C(=O)c2ccc(-n3cnnn3)cc2)CC1`, -20.9%. As to `COc1cc(C2NC(=O)NC(O)(C(F)(F)F)C2C(=O)c2ccc(Cl)cc2)ccc1O` (configuration not stated), the “activity, negative = inhibition” value was -18.5%. Turning to `Cc1cc(C)cc(NC(=O)C/C(N)=N/O)c1`, the “activity, negative = inhibition” value was -16%. On the same count and under the same terms, next, `CC(C)CO/N=C1/C[C@@H](O)[C@@H](O)[C@@H]2[C@@H]3C(=O)N([C@@H](C)c4ccccc4)C(=O)[C@H]3CC[C@@H]12`: -15.7% [at 11.4 µM]; `O=C(c1cccc(F)c1)N1CCC2(CC1)CCN(c1ccc(-c3ccccc3)cc1)CC2`: 5.13%. On to `C/C(=N/O)c1ccc2cc(Br)c3ccccc3c2c1`, for which the “activity, negative = inhibition” value was -8.36% [at 11.4 µM]. For the compound `Cc1nc(SCC(=O)Nc2c(C)nn(C)c2C)c2cnn(-c3ccccc3)c2n1`, the AC50 was 2.51 µM (active).

Source of the values: PubChem BioAssay AID1851 (National Center for Advancing Translational Sciences (NCATS), 2009).
